According to PubChem BioAssay:

Experiment: small molecules captured by biotinylated probe aFSTL3 – biochemical, small-molecule microarray, fluorescence 635/667, stem cell growth factor project, primary screen (AID 1064);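 also: measures binding of the biotinylated anti-FSTL3 antibody to printed compounds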
Settings: higher = more signal

Structure (SMILES) | composite z-score
COc1cc2c(cc1OC)CN(C(=O)[C@@H]1[C@H]3C(=O)O[C@H](c4ccccc4)[C@H](c4ccccc4)N3[C@H](c3ccc(OCCO)cc3)[C@@]13C(=O)Nc1ccc(C#CC4(O)CCCCCC4)cc13)CC2 | -0.543
C=C(/C(=C/C[C@H](OC(C)=O)c1cccc(OCCO)c1)c1cnc2ccccc2c1)C(C)C | -0.104
OCCCC1=CC(c2ccc(CN3CCCC3)cc2)N(Cc2sc3ccccc3c2Cl)CC1 (stereo not given) | 1.46
CCOC(=O)C[C@H]1[C@H](OC(=O)c2ccccc2-c2ccccc2)[C@@H](NC(=O)C2CCCCC2)c2cc(OCCCO)ccc2N1C(=O)Cc1ccc(OC)cc1 | 0.0253
CN1C(=O)C2C=CC(C(O)c3cccc4ccccc34)N(N3CCCCC3)C2C1=O (stereo not given) | 0.827
CC1=C([C@H](O)CCc2ccccc2)[C@H](CO)[C@@H]2C(=O)N(C)C(=O)[C@@H]2C1 | -0.0659
O=C1O[C@@H](c2ccccc2)[C@@H](c2ccccc2)N2[C@@H](c3ccc(OCCO)cc3)[C@]3(C(=O)Nc4ccccc43)[C@@H](C(=O)O)[C@H]12 | 0.161
C=C(/C(=C/C[C@@H](OC(C)=O)c1cccc(OCCO)c1)c1cc(C(=O)OC)ccc1OC)C(C)C | -0.367
CCOC(=O)C[C@H]1[C@H](OC(=O)c2cc3ccccc3oc2=O)[C@@H](NC(=O)c2ccc(-c3ccccc3)cc2)c2cc(OCCCO)ccc2N1C(=O)c1ccc2ccccc2n1 | -0.494
CC[C@H]1C2=C3C(CC[C@H]4C(OCc5ccc(F)cc5C(F)(F)F)OC[C@](C)([C@@H]34)N(C(=O)OC(C)(C)C)C2)C(COC)C1COC (stereo not given in full) | -0.117
C=CCOC(=O)[C@H]1[C@@H]2C(=O)O[C@@H](c3ccccc3)[C@@H](c3ccccc3)N2[C@@H](c2ccc(OCCOC(=O)[C@H]3C[C@H]4C(=O)N[C@@H](CCCCNC(C)=O)C(=O)N4[C@H]3c3ccc(O)cc3)cc2)[C@]12C(=O)Nc1ccccc12 | -0.0493
[N-]=[N+]=Nc1ccccc1[C@@H]1OC(c2ccc(OCCCO)cc2)=N[C@]1(Cc1ccccc1)C(=O)NCC(O)CO (stereo not given in full) | 1.45
COc1ccc(C(O)C2C=CC3C(=O)N(c4ccccc4)C(=O)C3N2Nc2ccc([N+](=O)[O-])cc2)cc1 (stereo not given) | 0.928
O=C1OCC=C[C@H]2OC34C=CCN(Cn5nnc6ccccc65)C(=O)[C@H]3N(CCCO)C(=O)[C@@H]4[C@@H]12 (stereo not given in full) | 0.466
CCC[C@@H]1C[C@@]1(CCC)[C@@H](NC(=O)OCc1ccccc1)c1ccc(-c2ccccc2)cc1 | 0.49
CC(C)(C)OC(=O)CC[C@@]1(C(=O)NCc2ccccc2)N=C(c2ccc(OCCCO)cc2)O[C@@H]1c1ccccc1N=[N+]=[N-] | 0.418
COCCCNC(=O)[C@]1(CCS(=O)(=O)c2ccccc2)N=C(c2ccc(OCCCO)cc2)O[C@@H]1c1ccccc1CN=[N+]=[N-] | 0.688
C=C(COC)/C(=C/C[C@H](OC(=O)c1ccncc1)c1ccccc1OCCO)c1cnc2ccccc2c1 | -0.776

Structure (SMILES) | composite z-score
O=C(NCC(F)(F)F)[C@@H]1c2ccccc2C(=O)N(Cc2cc(F)cc(C(F)(F)F)c2)[C@H]1c1ccc(CO)cc1 | 0.148
Cc1ccccc1C(O)C1C=CC2C(=O)N(C)C(=O)C2N1N(c1ccccc1)c1ccccc1 (stereo not given) | 1.01
COCCOC(=O)N1C(=O)[C@@]2(c3cc(C#CC4=CCCCC4)ccc31)[C@H](C(N)=O)[C@H]1C(=O)O[C@H](c3ccccc3)[C@H](c3ccccc3)N1[C@@H]2c1ccccc1OCCO | 0.193
C[N+](C)(C)CCCCCCNC(=O)[C@H]1C[C@H]2C(=O)NCC(=O)N2[C@H]1c1ccc(O)cc1 | -0.411
O=C1OCC=C[C@H]2OC34C=CCN(Cc5ccccc5)C(=O)[C@H]3N(CCCCCCO)C(=O)[C@@H]4[C@@H]12 (stereo not given in full) | 0.329
COc1ccc(-c2nc(-c3ccccc3)c3c(c2C)CO[Si]3(C(C)C)C(C)C)cn1 | -0.367
COCCOC(=O)N1C(=O)[C@@]2(c3cc(C#CC4(O)CCCCCC4)ccc31)[C@H](c1ccc(O)cc1)N1[C@H](c3ccccc3)[C@H](c3ccccc3)OC(=O)[C@H]1[C@@H]2C(=O)NC[C@H](O)c1ccccc1 | -0.116
[N-]=[N+]=NCc1ccccc1C[C@@]1(C(=O)NCc2ccccc2)N=C(c2ccc(OCCCO)cc2)O[C@@H]1c1ccccc1N=[N+]=[N-] | 0.298
[N-]=[N+]=NCc1ccccc1C[C@@]1(C(=O)N2CCOCC2)N=C(c2ccc(OCCCO)cc2)O[C@@H]1c1ccccc1 | 0.458
COc1ccc(NC(=O)O[C@H]2[C@H](OC(=O)Nc3ccccc3)[C@H](OC(=O)Nc3ccccc3)[C@@H](OC)O[C@@H]2CO)cc1 | 0.474
COCCOC(=O)N1C(=O)[C@@]2(c3ccccc31)[C@H](C(=O)N1CCN(c3ncccn3)CC1)[C@H]1C(=O)O[C@H](c3ccccc3)[C@H](c3ccccc3)N1[C@@H]2c1ccc(O)cc1 | 0.149
CCCCO[C@H]1C[C@H]2C(I)=C[C@@H]1C(=O)[C@]21CO1 | -0.329
COc1ccc(CN(C2=CC[C@@]3(C(N)=O)C(=O)C(Cl)=C(Cl)C(=O)[C@@]3(C#N)C2)S(=O)(=O)c2ccc(Br)cc2)cc1 | -0.181
CCCCN1CC=CC23O[C@@H]4/C=C\CCC(C)OC(=O)C4[C@H]2C(=O)N(C(CO)C(C)C)[C@@H]3C1=O (stereo not given in full) | -0.513
[N-]=[N+]=NCc1ccccc1C[C@]1(C(N)=O)N=C(c2ccc(OCCCO)cc2)O[C@H]1c1ccccc1 | 0.124
C=CCNC(=O)[C@H]1[C@@H]2C(=O)O[C@@H](c3ccccc3)[C@@H](c3ccccc3)N2[C@@H](c2ccc(O)cc2)[C@]12C(=O)Nc1ccc(C#CC3(O)CCCCCC3)cc12 | 0.0935
NCCCCCNC(=O)[C@@H]1C[C@@H]2C(=O)NCC(=O)N2[C@@H]1c1cccc(OCCO)c1 | -0.144
